Screening results as filed in PubChem BioAssay.
Marburg entry inh: qHTS for inhibitors of binding or entry into cells for Marburg Virus | Marburg virus pseudotyped entry inhibition, cell reporter | Potency, µM (top dose mostly 37.8 µM), for inactives: at the top dose activity change, negative = inhibition, actives largely listed as inhibitors | actives 1.8% (n = 300,000); calls by dose curve; tested in HEK293 cells; also: potency is read from the fitted curve at half-maximal effect; % is scaled to controls: 0 for no effect and ±100 for the full control effect
Cycloheximide cs: Cycloheximide Counterscreen for Small Molecule Inhibitors of Shiga Toxin; cell reporter, cycloheximide protein synthesis inhibition counterscreen; max response, %; actives 12% (n = 300,000); AID 2314, 2010; in the data active = max response mostly above about 13%, no sharp cut-off; inactive = mostly below about 14%; also: read at 38.3 µM for the half of the compounds with a filed dose; 0% is about no effect
LASV entry inh: qHTS for Inhibitors of binding or entry into cells for Lassa Virus; actives 1.2% (n = 300,000); Lassa virus pseudotype entry inhibition, cell reporter; Potency, µM (series often up to 37.9 µM), inactives show at the highest dose activity change, negative = inhibition, usual class: inhibitors; calls by dose curve; tested in HEK293 cells; also: potency is read from the fitted curve at half-maximal effect; % is scaled to controls: 0 for no effect and ±100 for the full control effect; nearly all actives have a fitted effect of over 50% in size
Pf growth 96h: Primary qHTS for delayed death inhibitors of the malarial parasite plastid, 96 hour incubation; P. falciparum luciferase reporter growth, 96 h; actives 6.9% (n = 320,000); Potency, µM (series often up to 28.7 µM), for the others: top-dose activity change, negative = inhibition, hits mostly inhibitors; AID 504834, 2011; also: potency is read from the fitted curve at half-maximal effect; % is scaled to controls: 0 for no effect and ±100 for the full control effect
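Plates of compound plus infected erythrocytes (2% hematocrit, 0.05% parasitemia final) incubate 96 hours, 37 C, 5% CO2. Detection reagent added; reduced luminescence from the parasites' luciferase reporter flags inhibition.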
Shiga inhibitor: A qHTS for Small Molecule Inhibitors of Shiga Toxin | Vero cells, Shiga toxin protein synthesis inhibition reporter | inhibition, % at 38.7 µM | actives 9.2% (n = 290,000) | AID 2315, 2010; in the data active = inhibition mostly above about 28%, no sharp cut-off; inactive = mostly below about 43%; also: 0% is about no effect
Pf growth 48h: Primary qHTS for delayed death inhibitors of the malarial parasite plastid, 48 hour incubation; actives 5.9% (n = 310,000); Potency, µM (doses to about 28.7 µM), inactives show top-dose activity change, negative = inhibition, hits mostly inhibitors; P. falciparum luciferase growth in erythrocytes, 48 h; AID 504832, 2011; also: potency is read from the fitted curve at half-maximal effect; % is scaled to controls: 0 for no effect and ±100 for the full control effect
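Luciferase-expressing parasites in RBCs, 2% Hct / 0.1% parasitemia final; RPMI 1640 + 0.5% Albumax; 37 C, 5% CO2, one generation; luminescence read-out, lower signal = inhibition.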
Active calls of the source: *; i = inactive; ? = inconclusive; nt = no result shown; ! = a repeat was not active; [ ] = dose if it differs, or a comment. Most compounds without a hit are left out; they make up all but 19% or so of the library. Unless noted, calls follow the shape of the dose curve; as a rule, active = well fitted inhibition curve with a large enough effect; inconclusive = small, poorly fitted or top-dose-only effect, or another doubt; inactive = no such curve, though single readings can be large or run the other way.

SMILES	Marburg entry inh	Cycloheximide cs	LASV entry inh	Pf growth 96h	Shiga inhibitor	Pf growth 48h
COC(=O)C1=C(c2ccc(F)cc2F)C[C@@H]2CC[C@H]1N2C(=O)NCCO	nt	nt	nt	37%	nt	22%
Cc1ccccc1Nc1nc(-c2sc(NC(=O)c3ccco3)nc2C)cs1	nt	9	nt	?	16	12µM*
CCc1ccc(C(=O)N/N=C/c2cccc3ccccc23)nc1	?	19*	6%	25%	52	75%
COc1ccc(N)cc1-n1c(C)ccc1C	?	25*	-1%[46.1 µM]	35%	37*	?
CCOC(=O)C1=C(C)NC(C)=C(C(=O)OC)C1c1cccc([N+](=O)[O-])c1 (stereo not given)	2.5µM*!	-2	?	?	-8	5.9µM*
CC(=O)c1ccc(NC(=O)C(C)Sc2ccccn2)cc1 (stereo not given)	-3%[46.1 µM]	34*	5%[46.1 µM]	?	77*	69%
Cc1cc(C)nc(N2CCCC(C(=O)Nc3cc(F)ccc3C)C2)n1 (stereo not given)	-10%	-3	-5%	?	19	-11%
COc1ccc(C(=O)/C=C/c2ccc(C)cc2)c(OC(=O)c2ccc([N+](=O)[O-])cc2)c1	-18%[46.1 µM]	32*	?	18%	16	20%
COc1ccc(-c2nnc3ccc(SC(C(C)=O)C(C)=O)nn23)cc1OC	-14%	5	4%	?	3	9.3µM*
CCN1C(=C(C#N)C#N)C=Cc2ccccc21	nt	14	nt	?	-5	-4%
Cc1cc(C(=O)COc2ccc3ccc(=O)oc3c2)c(C)n1Cc1cccs1	?	20*	-6%	?	12	-8%
N=c1sccn1Cc1ccc(Cl)cc1Cl	?	-2	26%	-16%	-10	-9%
CCOC(=O)C1=C(CCc2ccccc2)NC(=O)NC1c1cccc([N+](=O)[O-])c1 (stereo not given)	nt	4	nt	56%	-2	?
COc1cccc(CN(C)C(=O)c2ccc(N3CCCC3)c([N+](=O)[O-])c2)c1	nt	5	nt	13µM*	13	-7%
COc1ccc(N/C=C/C(=O)c2cc(OC)c(OC)c(OC)c2)cc1	?	17*	-26%[46.1 µM]	-17%	nt	-12%
O=c1oc2ccccc2c(Nc2ccccc2)c1CN1CCCCC1	?	-2	-1%[46.1 µM]	?	-23	?
N/C(=N\OC(=O)COc1cc(Cl)c(Cl)cc1Cl)c1ccncc1	?	10	?	17%	30	79%
COc1ccc(C(=O)NCC2(c3ccccc3)CCOCC2)cc1	15%[46.1 µM]	36*	-3%	10%	63	27%
CCN(c1ccccc1)S(=O)(=O)c1ccc(N)c(OC)c1	3.2µM*	-3	?	-19%	-3	nt
CC1(C)c2ccccc2-c2nc3ccccc3cc2C1O (stereo not given)	-2%[46.1 µM]	18*	2%[46.1 µM]	-2%	16	-4%
CC(Oc1ccc(Br)cc1)C(=O)Nc1ccc(N2CCOCC2)cc1N1CCOCC1 (stereo not given)	-35%	nt	-20%	10µM*	nt	12µM*
CN=c1scc(-c2ccc([N+](=O)[O-])cc2)n1/N=C/c1ccco1	4%[46.1 µM]	27*	-3%	i	91*	338%
O=C(c1ccc2c(c1)N(Cc1ccccc1F)C(=O)c1ccccc1S2(=O)=O)N1CCN(c2ccccn2)CC1	1%[46.1 µM]	nt	-5%[46.1 µM]	nt	nt	nt
CCOC(=O)c1c(N)sc2c(OCC)c(Br)ccc12	?	2	-12%	431%	25	-21%
CCN(C(=O)COC(=O)c1cc(C)oc1C)c1c(N)n(Cc2ccccc2)c(=O)[nH]c1=O	nt	nt	nt	-12%	nt	?
SMILES	Marburg entry inh	Cycloheximide cs	LASV entry inh	Pf growth 96h	Shiga inhibitor	Pf growth 48h
O=[N+]([O-])c1cccc(/C=N\N2CCN(Cc3ccccc3Cl)CC2)c1	9%	16*	-18%	18%	20	-3%
CC(=O)NC1CC2CCCC(C1)N2Cc1ccc(C)cc1 (stereo not given)	nt	-2	nt	?	-3	2%
O=C(NC1CCN(Cc2ccc(Cl)cc2Cl)CC1)c1ccccc1	?	-9	?	2.9µM*	-9	-16%[0.00184 µM]
CCN(CC(=O)Nc1cc(Cl)ccc1C)C(=O)CN1C(=O)NC(CC)(c2ccccc2)C1=O (stereo not given)	-10%	nt	15%	7%	nt	-20%
Cc1ccnc(NC(=O)c2sc3ccccc3c2Cl)c1	1.6µM*	42*	?	12%	89*	165%
Cc1cc(/C=C2/C(=O)NN(c3ccccc3)C2=O)c(C)n1-c1cccc(O)c1	?	57*	4µM*	-1%	60*	10%
CN(C)c1ccc(/C=N/NC(=S)NCc2ccccc2)cc1	-1%	24*	0.28µM*	12µM*	-7	?
CC(C)c1ccc(/C=C2\SC(=O)N(CC(=O)NC3C=CS(=O)(=O)C3)C2=O)cc1 (stereo not given)	nt	12*	nt	?	27	?
Cc1ccc(C2C(=O)N(C3CCCC3)CC(=O)N2C2CCCCC2)cc1 (stereo not given)	1%	-6	?	?	-9	nt
CC(C)=CC1C(C(=O)NCCc2ccccc2)C1(C)C (stereo not given)	15%	nt	9%	nt	nt	nt
COc1ccc(C(=O)CN2CCOCC2)cc1F	-1%	2	2%	0.66µM*	7	34%
COc1ccc(C(=O)OCC(=O)Nc2c(C)cccc2C)cc1	-9%[46.1 µM]	6	1%	-19%	-8	-11%
CCN1CCN(Cc2cc(Br)ccc2O)CC1	1%	0	7%	nt	-2	13µM*
CCOc1ccccc1Nc1nc(-c2sc(NC(=O)c3ccco3)nc2C)cs1	nt	14	nt	2.3µM*	27	15µM*
Cc1ccc(-n2nc3ccc(N)cc3n2)cc1C	nt	44*	nt	185%	nt	0%
Cc1nn(-c2cc(N3CCCCC3)ccc2[N+](=O)[O-])c(=O)c2ccccc12	-11%	0	-30%	-18%	-2	?
Cc1ccccc1OCC(=O)Nc1ccc(Cc2ccncc2)cc1	?	11	?	38%	18	?
CC(C)(C)c1ccc(-n2ncc3c2CCCC3NC(=O)CCN2CCCCC2=O)cc1 (stereo not given)	-19%	11	-49%	94%	-33	?
CN(C(=O)c1ccc(NC(=O)Cc2cccc(NC(=O)C3CCN(C(=O)C4CCC4)CC3)c2)cc1)C1CCCC1	1%	nt	nt	?	nt	?
O=C(NCCN1CCOCC1)c1ccccc1N1C(=O)[C@@H]2Cc3c([nH]c4ccccc34)C(c3ccc(F)cc3)N2C1=O (stereo not given in full)	nt	3	nt	?	-6	?
C=C(c1ccc(O)cc1)c1ccc(O)cc1	6%	11	1µM*	-7%	0	-13%
O=C(NC1CCCc2ccccc21)c1ccc([N+](=O)[O-])cc1 (stereo not given)	?	2	-6%	6%	2	2%
COc1ccc(CCNC(=O)CCN2C(=O)COc3ccccc32)cc1OC	-8%	-1	3%	28%	3	-1%
